# Measurements published in PubChem BioAssay AID504832 (National Center for Advancing Translational Sciences (NCATS), 2011).
# Screen size: about 310,000 compounds; about 18,000 (5.8%) were called active. Inconclusive results (about 22%) are left out. Many of the other results were omitted from the sample, so actives are more common in it than they were. A number with no mark means an inactive call. The call rests on the fitted dose curve; in most records, active means well fitted inhibition curve with a large enough effect; inconclusive means small, poorly fitted or top-dose-only effect, or another doubt; inactive means no such curve, though single readings can be large or run the other way.
# Assay: Primary qHTS for delayed death inhibitors of the malarial parasite plastid, 48 hour incubation
# Conditions: P. falciparum luciferase growth in erythrocytes; series mostly up to 28.7 µM; activity change, negative = inhibition: at the top concentration
# Summary of the method: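 Luciferase-expressing P. falciparum in infected erythrocytes (2% hematocrit, 0.1% parasitemia final) in RPMI 1640/0.5% Albumax were exposed to compound for 48 hours at 37 C, 5% CO2; growth read as luminescence.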
# On the % scale 0 is the no-effect control and ±100 the full control effect; potency means the concentration at half of the fitted maximal effect.
Compound,"activity change, negative = inhibition",Potency
CN(C(=O)CC1C(=O)NCCN1Cc1ccc2ccccc2c1)C1CCOCC1 (stereo unspecified),-7.75%,
COc1ccc(CNC(=O)COc2ccccc2C(=O)c2cnn(-c3ccccc3)c2)cc1OC,35.7%,
CCOC(=O)c1[nH]c2c(c1-c1ccccc1)C(=O)CC(c1ccc(Cl)cc1)C2 (stereo unspecified),22.1%,
CCn1c(C)cc(=O)cc1-c1ccc(Cl)cc1,-13.4%,
OC(COc1ccccc1)Cn1cc(Br)cn1 (stereo unspecified),21.9%,
Cn1c(SCC(=O)NC2CCCCC2)nnc1-c1ccc(N)cc1,59.1%,
C=CCn1cc(C(=O)NCc2ccc(Cl)cc2)c(=O)c2cc(S(=O)(=O)N(CC)CC)ccc21,,11.7 µM (active)
NC1=NC(=O)S/C1=C\c1ccc(O)cc1,30.8%,
CCn1c(SCC(=O)N/N=C/C=C/c2ccccc2[N+](=O)[O-])nnc1-c1ccccc1,-3%,
O=C(c1cnc(Cl)c(Cl)c1)N1CCN(S(=O)(=O)c2ccc(F)cc2)CC1,-5.82%,
COc1ccc(CCN(C)C(=O)C23CC4CC(CC(Cl)(C4)C2)C3)cc1OC,-2.28%,
Cc1c(CN2CCC(CO)(CCOc3ccccc3)CC2)[nH]c2ccc(Cl)cc12,,3.7 µM (active)
O=C(CSc1nccc(=O)[nH]1)Nc1ccc(N2CCOCC2)c(Cl)c1,23.8%,
Cc1cc(NC(=O)CCC(=O)N(c2ccccc2)C(C(=O)NC2CCCC2)c2ccncc2)no1 (stereo unspecified),-15%,
Cc1[nH]c2c(C(=O)N3CCCC(CCC(=O)NCc4ccccc4F)C3)cccc2c1C (stereo unspecified),,11.7 µM (active)
CSc1ncnc2sc(C)c(C)c12,-21.6%,
COc1cc(C(=O)NCc2nnc(SCC(=O)c3ccc(Cl)cc3)o2)cc(OC)c1OC,7.45%,
Cc1ccc(NC(=O)C(C)OC(=O)Cc2c[nH]c3ccccc23)cc1S(=O)(=O)N1CCOCC1 (stereo unspecified),,5.22 µM (active)
O=C(Nc1ccccc1N1CCCC1)c1ccc2ccccc2c1,10%,
CCOc1ccc(CNC(=O)CCC(=O)N2CCSc3ccccc32)cc1,10.3%,
O=C(COC(=O)CNC(=O)C1CCCCC1)Nc1cccc(F)c1,-20%,
Cc1c(C(=O)NNC(=O)c2ccncc2)oc2ccccc12,2.2%,
CNS(=O)(=O)c1ccc(C(=O)NCC(=O)NCCc2ccc3c(c2)OCCO3)cc1,-14.7%,
O=C(Nc1ccc(S(=O)(=O)Nc2ncccn2)cc1)C12CC3CC(CC(C3)C1)C2,5.34%,
COc1ccccc1NC(=O)C1=C(C)Nc2nc3ccccc3n2C1c1cccs1 (stereo unspecified),,13.1 µM (active)
COc1ccc(S(=O)(=O)n2cnc3ccccc32)c(C)c1,-10.4%,

Compound,"activity change, negative = inhibition",Potency
COc1ccc2[nH]c(C)c(CCN(Cc3cccs3)C(=S)Nc3ccccc3OC)c2c1,,11.7 µM (active)
O=C(CN1CCN(Cc2ccccc2)CC1)Nc1ccc(F)c(F)c1,-8.06%,
Cc1cc(S(=O)(=O)NCC(C)C)ccc1OCC(=O)NC1CC1,0.0371%,
CCCc1cc(C(=O)Nc2ccc(Cl)cn2)cs1,274%,
CCc1nccn1CCC(=O)N1CCCC(N2CCN(c3ccccc3F)CC2)C1 (stereo unspecified),-21.7%,
CN1CCN(C(c2cc3cc4c(cc3[nH]c2=O)OCCO4)c2nnnn2C2CCCC2)CC1 (stereo unspecified),6.19%,
COc1ccc(CCC(C)N2CCc3ccccc3C2)cc1 (stereo unspecified),19.6%,
COc1ccc(C(c2nnnn2Cc2cccs2)N2CCN(c3ccccc3)CC2)cc1OC (stereo unspecified),,14.7 µM (active)
O=C(NCCN1C(=O)S/C(=C\c2cccnc2)C1=O)c1cccc(OC(F)F)c1,-29.2%,
Oc1ccccc1C1=NN(c2ccccc2)C(c2ccccc2)C1 (stereo unspecified),,1.31 µM (active)
COC(=O)c1ccc(NC(=O)CSc2nncn2-c2cccnc2)cc1,50.5%,
NC(=O)CCN1CCN(S(=O)(=O)/C=C/c2ccccc2)CC1,6.14%,
CN1CCN(NC(=O)Nc2ccc(Br)cc2)CC1,84%,
CC1CCN(S(=O)(=O)c2ccc3c(c2)n(C)c(=O)n3C)CC1,8.41%,
CC(=O)c1cc(CN2CCC(n3nccc3NC(=O)c3ccccc3Cl)CC2)cs1,-13.4%,
Clc1ccc(CSc2nnc(/C=C/c3ccccc3)o2)c(Cl)c1,7.49%,
CC(=O)Nc1ccc(/C=C/C(=O)c2ccccc2)cc1,48.1%,
CCCCCNC(=O)C1c2ccccc2Oc2ccccc21,-2.43%,
CS(=O)(=O)c1sc2nc(-c3ccccc3)cc(-c3ccccc3)c2c1N,,4.65 µM (active)
CCOc1ccc(C(=O)NCC(=O)N2CCN(c3ccc(C(F)(F)F)cn3)CC2)cc1,-12.7%,
CCCCn1c(N)c(N(CCC(C)C)C(=O)COC(=O)c2cccnc2OCC)c(=O)[nH]c1=O,4.51%,
CCOC(=O)c1cnc(-c2ccccc2)nc1Oc1ccc(C)cc1,,3.29 µM (active)
CCOc1ncccc1C(=O)OCC(=O)N1c2ccccc2CC1C (stereo unspecified),7.69%,
O=C(C1CCC(=O)N(C2CC2)C1)N1CCN(c2ccc(Cl)cc2)CC1 (stereo unspecified),-14.5%,
O=C(c1ccccc1F)N(Cc1ccccc1)Cc1ccccc1,-15%,
